{"source": "the supplement of paper PMC12636033", "note": "± gives the standard deviation of the averaged measurements. Whole data set: some 33,000 sequences, median “E-score (rank enrichment, -0.5 to 0.5)” near -0.0043, cut for the highest 2% near 0.24. For the sample, the highest values were picked, then their nearest neighbours and some sequences at random.", "data": [{"tested_on": "2Sp-muMax20 (muMax20 with two 2,6-bis(methyl)pyridine Cys staples)", "test": "PBM 8-mer E-score (E-score (rank enrichment, -0.5 to 0.5)); higher = stronger preferential binding", "method": "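Protein binding microarray (universal PBM chip covering all 10-mers in fixed probe flanks) with chemically synthesized human Max(13-93) bHLH-LZ analogs (not full-length Max) bearing noncanonical residues (hArg, Tha, Aib, Nle at 65) and aromatic Cys staples. Read-out per 8-mer (and its reverse complement): E-score (rank-based enrichment, -0.5 to 0.5) and Z-score of median probe intensity.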", "values": [{"sequence": "TGTCTGAA", "PBM 8-mer E-score": "0.0107 ± 0.0037"}, {"sequence": "ATGTGAAC", "PBM 8-mer E-score": "0.119 ± 0.0064"}, {"sequence": "AGCGCAAT", "PBM 8-mer E-score": "-0.0106 ± 0.054"}, {"sequence": "ATGCAGTA", "PBM 8-mer E-score": "0.0482 ± 0.088"}, {"sequence": "CAACCAAC", "PBM 8-mer E-score": "-0.132 ± 0.022"}, {"sequence": "GAGCTCAC", "PBM 8-mer E-score": "0.0534 ± 0.12"}, {"sequence": "TCGCCCCA", "PBM 8-mer E-score": "0.246 ± 0.013"}, {"sequence": "AGTGGGGG", "PBM 8-mer E-score": "-0.0461 ± 0.0062"}, {"sequence": "CGCAAGAC", "PBM 8-mer E-score": "-0.023 ± 0.0044"}, {"sequence": "AGAGATCC", "PBM 8-mer E-score": "-0.0549 ± 0.05"}, {"sequence": "CTATGGGC", "PBM 8-mer E-score": "-0.0549 ± 0.074"}, {"sequence": "TAGCATGA", "PBM 8-mer E-score": "0.237 ± 0.075"}, {"sequence": "ACTAAGCT", "PBM 8-mer E-score": "-0.0864 ± 0.087"}, {"sequence": "AAACTCGT", "PBM 8-mer E-score": "-0.0113 ± 0.038"}, {"sequence": "ATGGTCAG", "PBM 8-mer E-score": "0.122 ± 0.043"}, {"sequence": "GATGGCTA", "PBM 8-mer E-score": "0.03 ± 0.092"}, {"sequence": "CTCGTTAC", "PBM 8-mer E-score": "0.0748 ± 0.13"}, {"sequence": "ACCCCTAA", "PBM 8-mer E-score": "0.163 ± 0.11"}, {"sequence": "GGCCTTAA", "PBM 8-mer E-score": "0.0324 ± 0.052"}, {"sequence": "CTTGATTA", "PBM 8-mer E-score": "0.0552 ± 0.1"}, {"sequence": "AACGGCCT", "PBM 8-mer E-score": "0.275 ± 0.0083"}, {"sequence": "ATATATAA", "PBM 8-mer E-score": "0.328 ± 0.032"}, {"sequence": "AGTATCTA", "PBM 8-mer E-score": "0.3 ± 0.034"}, {"sequence": "ATTTAATA", "PBM 8-mer E-score": "0.243 ± 0.0082"}, {"sequence": "CACGCGAA", "PBM 8-mer E-score": "0.0343 ± 0.011"}, {"sequence": "ATGTACTG", "PBM 8-mer E-score": "0.0436 ± 0.099"}, {"sequence": "CAAGCTTA", "PBM 8-mer E-score": "-0.00639 ± 0.037"}, {"sequence": "AGGTTGCC", "PBM 8-mer E-score": "-0.164 ± 0.035"}, {"sequence": "GATCAACA", "PBM 8-mer E-score": "-0.111 ± 0.05"}, {"sequence": "AGTCATAA", "PBM 8-mer E-score": "0.037 ± 0.035"}, {"sequence": "GAATCATC", "PBM 8-mer E-score": "-0.0799 ± 0.064"}, {"sequence": "TGACATAA", "PBM 8-mer E-score": "0.128 ± 0.05"}, {"sequence": "CATGAGCA", "PBM 8-mer E-score": "-0.0267 ± 0.017"}, {"sequence": "ACTATTAT", "PBM 8-mer E-score": "0.142 ± 0.1"}, {"sequence": "GCGCACTA", "PBM 8-mer E-score": "0.0235 ± 0.033"}, {"sequence": "CGCGCGCC", "PBM 8-mer E-score": "0.243 ± 0.006"}, {"sequence": "CCCGCCCC", "PBM 8-mer E-score": "0.281 ± 0.022"}, {"sequence": "GAGTGCGC", "PBM 8-mer E-score": "-0.0296 ± 0.0031"}, {"sequence": "CACCTCCG", "PBM 8-mer E-score": "-0.0614 ± 0.051"}, {"sequence": "ATGGGATA", "PBM 8-mer E-score": "0.179 ± 0.02"}, {"sequence": "GCACAACA", "PBM 8-mer E-score": "0.245 ± 0.044"}, {"sequence": "CCCCACAC", "PBM 8-mer E-score": "0.229 ± 0.021"}, {"sequence": "ACCCCAAT", "PBM 8-mer E-score": "0.248 ± 0.017"}, {"sequence": "AAGGCCGG", "PBM 8-mer E-score": "-0.146 ± 0.023"}, {"sequence": "TCCGAAAA", "PBM 8-mer E-score": "-0.0537 ± 0.063"}, {"sequence": "ACTTAGCC", "PBM 8-mer E-score": "-0.0201 ± 0.091"}, {"sequence": "ACATATCA", "PBM 8-mer E-score": "0.299 ± 0.0056"}, {"sequence": "CGTGGAAA", "PBM 8-mer E-score": "0.257 ± 0.038"}, {"sequence": "CGTCTTTA", "PBM 8-mer E-score": "0.0497 ± 0.034"}, {"sequence": "CCACAACA", "PBM 8-mer E-score": "-0.0195 ± 0.008"}, {"sequence": "ACTTAATA", "PBM 8-mer E-score": "0.156 ± 0.042"}, {"sequence": "ACGTGTAG", "PBM 8-mer E-score": "0.0238 ± 0.1"}, {"sequence": "AGATACCG", "PBM 8-mer E-score": "-0.166 ± 0.039"}, {"sequence": "ACACGCGG", "PBM 8-mer E-score": "0.181 ± 0.012"}, {"sequence": "CATGTGGA", "PBM 8-mer E-score": "0.16 ± 0.0062"}, {"sequence": "ACAGAGAA", "PBM 8-mer E-score": "0.129 ± 0.14"}, {"sequence": "AAAATGCC", "PBM 8-mer E-score": "-0.0688 ± 0.037"}, {"sequence": "CGTAATAG", "PBM 8-mer E-score": "0.118 ± 0.1"}, {"sequence": "TTCGAAAA", "PBM 8-mer E-score": "0.0928 ± 0.011"}, {"sequence": "CTATAAAC", "PBM 8-mer E-score": "0.0618 ± 0.024"}, {"sequence": "CTATATGA", "PBM 8-mer E-score": "0.145 ± 0.07"}, {"sequence": "CCTGAAGC", "PBM 8-mer E-score": "-0.0531 ± 0.025"}, {"sequence": "ATATCTTC", "PBM 8-mer E-score": "0.294 ± 0.022"}, {"sequence": "CACACTAA", "PBM 8-mer E-score": "0.172 ± 0.041"}, {"sequence": "AATGAATA", "PBM 8-mer E-score": "0.259 ± 0.064"}, {"sequence": "AGAAGTGC", "PBM 8-mer E-score": "-0.15 ± 0.01"}, {"sequence": "ACGTTGAA", "PBM 8-mer E-score": "0.123 ± 0.036"}, {"sequence": "ATGGGGTG", "PBM 8-mer E-score": "0.175 ± 0.018"}, {"sequence": "GACGGAAA", "PBM 8-mer E-score": "0.0756 ± 0.07"}, {"sequence": "GCATGGGA", "PBM 8-mer E-score": "-0.0247 ± 0.032"}, {"sequence": "TAGAATGA", "PBM 8-mer E-score": "0.207 ± 0.064"}, {"sequence": "CCCATTCC", "PBM 8-mer E-score": "-0.0919 ± 0.059"}, {"sequence": "ACGCCTTC", "PBM 8-mer E-score": "-0.0956 ± 0.053"}, {"sequence": "ACCAATCA", "PBM 8-mer E-score": "-0.0682 ± 0.088"}, {"sequence": "ATAATTTG", "PBM 8-mer E-score": "0.183 ± 0.083"}, {"sequence": "CATAAATA", "PBM 8-mer E-score": "0.33 ± 0.059"}, {"sequence": "GGAGGGGA", "PBM 8-mer E-score": "0.244 ± 0.028"}, {"sequence": "CTAAATTA", "PBM 8-mer E-score": "-0.0028 ± 0.045"}, {"sequence": "AAGTACTT", "PBM 8-mer E-score": "0.109 ± 0.032"}, {"sequence": "CAGTCTCA", "PBM 8-mer E-score": "-0.0913 ± 0.013"}, {"sequence": "GGACTATA", "PBM 8-mer E-score": "0.129 ± 0.085"}, {"sequence": "GAATATTA", "PBM 8-mer E-score": "0.22 ± 0.026"}, {"sequence": "CTTTTGTA", "PBM 8-mer E-score": "0.0481 ± 0.15"}, {"sequence": "ACTACTAG", "PBM 8-mer E-score": "0.261 ± 0.086"}, {"sequence": "AATTACCC", "PBM 8-mer E-score": "0.237 ± 0.0059"}, {"sequence": "AACGCGCA", "PBM 8-mer E-score": "0.0173 ± 0.051"}, {"sequence": "AATGACAA", "PBM 8-mer E-score": "0.179 ± 0.025"}, {"sequence": "CGTATACC", "PBM 8-mer E-score": "-0.132 ± 0.077"}, {"sequence": "TCGTGTCA", "PBM 8-mer E-score": "-0.0282 ± 0.02"}, {"sequence": "CAAGCCAC", "PBM 8-mer E-score": "-0.143 ± 0.044"}, {"sequence": "CTACTAGA", "PBM 8-mer E-score": "0.05 ± 0.076"}, {"sequence": "AGATGTGA", "PBM 8-mer E-score": "0.199 ± 0.019"}, {"sequence": "CCCAATTC", "PBM 8-mer E-score": "0.246 ± 0.083"}, {"sequence": "AGACGTGC", "PBM 8-mer E-score": "-0.145 ± 0.021"}, {"sequence": "CATACTAA", "PBM 8-mer E-score": "0.1447 ± 0.00064"}, {"sequence": "TATATATA", "PBM 8-mer E-score": "0.315 ± 0.019"}, {"sequence": "AACGCCCT", "PBM 8-mer E-score": "-0.0766 ± 0.052"}, {"sequence": "ACGCGCGC", "PBM 8-mer E-score": "0.206 ± 0.0084"}, {"sequence": "GCCAGTAA", "PBM 8-mer E-score": "-0.116 ± 0.011"}]}]}
